Changes are numbered by the printed parent chain.

This note sets out measurements from PMC8384837, “Expanding the binding specificity for RNA recognition by a PUF domain”.

What all share (test): yeast three-hybrid, YBZ-1, SC-Leu-His + 0.5 mM 3-AT, 4 days
Common to all, as to conditions: tags: N-Gal4 AD-HA kept; label: inside an RPR1-promoter hybrid RNA with tandem MS2 sites; ssRNA

In assay [1] the target is PUM1 PUF domain R7-RRK (Homo sapiens, UniProt Q14671 828-1176, S1079R;N1080R;E1083K). A digest of the protocol:
(§1)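 Repeat regions from input (SC-Leu) and selection (SC-Leu-His + 0.5 mM 3-AT) plates were PCR-amplified and Illumina-sequenced after four days of growth. The cells were strain YBZ-1 with a LexA–MS2 coat fusion and a HIS3 reporter, co-expressing Pumilio-1 PUF domain libraries and matching RNA elements from a centromeric plasmid. The interaction score is the log change in variant frequency from input to selection, taken in log2 with a pseudocount of 1 for absent variants.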

In assay [2] the target is T1, PUM1 PUF domain R6-VWK (Homo sapiens, UniProt Q14671 828-1176, N1043V;Y1044W;Q1047K).
T1 sequence: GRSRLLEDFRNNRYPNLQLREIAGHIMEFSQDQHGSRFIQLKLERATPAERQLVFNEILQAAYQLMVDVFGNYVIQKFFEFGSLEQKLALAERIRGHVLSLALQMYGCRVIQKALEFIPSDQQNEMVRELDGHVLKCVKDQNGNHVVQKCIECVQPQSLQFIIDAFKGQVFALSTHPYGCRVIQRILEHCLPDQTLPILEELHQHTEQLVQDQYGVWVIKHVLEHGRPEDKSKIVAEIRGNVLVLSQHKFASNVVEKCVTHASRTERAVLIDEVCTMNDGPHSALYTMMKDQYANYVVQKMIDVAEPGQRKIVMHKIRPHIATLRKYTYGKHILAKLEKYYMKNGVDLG
The essentials: as §1

Assay [3] addresses PUM1 PUF domain R8-RWT (Homo sapiens, UniProt Q14671 828-1176, N1122R;Y1123W;Q1126T). A digest of the protocol:
as §1

Assay [4] addresses PUM1 PUF domain R8-RWK (Homo sapiens, UniProt Q14671 828-1176, N1122R;Y1123W;Q1126K). A digest of the protocol:
as §1

The target in assay [5] is T2, PUM1 PUF domain R6-CHR (Homo sapiens, UniProt Q14671 828-1176, N1043C;Y1044H;Q1047R).
T2 sequence: T1 sequence with V216C, W217H, K220R
The essentials: as §1

Assay [6] concerns the target PUM1 PUF domain R8-RFH (Homo sapiens, UniProt Q14671 828-1176, N1122R;Y1123F;Q1126H). A digest of the protocol: as §1
Assay [7] has as its target PUM1 PUF domain R4-RHG (Homo sapiens, UniProt Q14671 828-1176, N971R;Q975G). The essentials:
as §1

The target in assay [8] is PUM1 PUF domain R5-MYS (Homo sapiens, UniProt Q14671 828-1176, C1007M;R1008Y;Q1011S). The essentials:
as §1

Assay [9] concerns the target PUM1 PUF domain R3-RTH (Homo sapiens, UniProt Q14671 828-1176, C935R;R936T;Q939H). The essentials: as §1
Assay [10] has as its target PUM1 PUF domain R3-RTW (Homo sapiens, UniProt Q14671 828-1176, C935R;R936T;Q939W). The essentials: as §1
Assay [11] has as its target PUM1 PUF domain R5-RGQ (Homo sapiens, UniProt Q14671 828-1176, C1007R;R1008G). The essentials: as §1
In assay [12] the target is PUM1 PUF domain R5-RGW (Homo sapiens, UniProt Q14671 828-1176, C1007R;R1008G;Q1011W). The essentials: as §1
Assay [13] deals with PUM1 PUF domain R5-KGD (Homo sapiens, UniProt Q14671 828-1176, C1007K;R1008G;Q1011D). The essentials:
as §1

The target in assay [14] is PUM1 PUF domain R2-DWE (Homo sapiens, UniProt Q14671 828-1176, N899D;Y900W;Q903E). A digest of the protocol:
as §1

In assay [15] the target is PUM1 PUF domain R4-FHR (Homo sapiens, UniProt Q14671 828-1176, N971F;Q975R). A digest of the protocol:
as §1

Assay [16] addresses PUM1 PUF domain R1-KME (Homo sapiens, UniProt Q14671 828-1176, S863K;R864M;Q867E). A digest of the protocol:
as §1

For assay [17], the target named is PUM1 PUF domain R5-GQW (Homo sapiens, UniProt Q14671 828-1176, C1007G;R1008Q;Q1011W). The essentials: as §1
In assay [18] the target is PUM1 PUF domain R2-MWR (Homo sapiens, UniProt Q14671 828-1176, N899M;Y900W;Q903R). The essentials: as §1
The target in assay [19] is PUM1 PUF domain R2-DWQ (Homo sapiens, UniProt Q14671 828-1176, N899D;Y900W). A digest of the protocol: as §1
For assay [20], the target named is PUM1 PUF domain R2-LFV (Homo sapiens, UniProt Q14671 828-1176, N899L;Y900F;Q903V). A digest of the protocol: as §1

On to “GGCUAGAACUAGUGGAUCCCCCGGCGCCCGGCGGCUCGAGCCCGGGUAAGUCUAAAUAGUCUGCAUGCCGCCGGGCGCCAUGCCUGCAGGUCGACUCUAGAAAACAUG”, for which the binding signal in [1] is 1.72 log2 enrichment (interaction score).
For the sequence “GGCUAGAACUAGUGGAUCCCCCGGCGCCCGGCGGCUCGAGCCCGGGUAAGUGAAAAUAGUCUGCAUGCCGCCGGGCGCCAUGCCUGCAGGUCGACUCUAGAAAACAUG”, the binding signal in [2] was 7.03 log2 enrichment (interaction score).
As to “GGCUAGAACUAGUGGAUCCCCCGGCGCCCGGCGGCUCGAGCCCGGGUAAGUGUAAAUAGUCUGCAUGCCGCCGGGCGCCAUGCCUGCAGGUCGACUCUAGAAAACAUG”, the binding signal in assay [3] was 4.9 log2 enrichment (interaction score); in assay [2] it was 5.58 log2 enrichment (interaction score); in assay [4] it was 6.43 log2 enrichment (interaction score); in assay [5], 3.81 log2 enrichment (interaction score); in assay [6], 4.43 log2 enrichment (interaction score); in [7] it was 2.69 log2 enrichment (interaction score). Besides, the binding signal in assay [8] is 2.4 log2 enrichment (interaction score).
On to “GGCUAGAACUAGUGGAUCCCCCGGCGCCCGGCGGCUCGAGCCCGGGUAAGUGUAAUUAGUCUGCAUGCCGCCGGGCGCCAUGCCUGCAGGUCGACUCUAGAAAACAUG”, for which the binding signal in assay [9] is 3.6 log2 enrichment (interaction score); in [10] it was 2.38 log2 enrichment (interaction score).
On to “GGCUAGAACUAGUGGAUCCCCCGGCGCCCGGCGGCUCGAGCCCGGGUAAGUGUCAAUAGUCUGCAUGCCGCCGGGCGCCAUGCCUGCAGGUCGACUCUAGAAAACAUG”, for which the binding signal was 2.62 log2 enrichment (interaction score) in assay [11], 2.31 log2 enrichment (interaction score) in assay [12] and 3.76 log2 enrichment (interaction score) in assay [13].
Turning to “GGCUAGAACUAGUGGAUCCCCCGGCGCCCGGCGGCUCGAGCCCGGGUAAGUUUAAAUAGUCUGCAUGCCGCCGGGCGCCAUGCCUGCAGGUCGACUCUAGAAAACAUG”, the binding signal in [1] was 4.3 log2 enrichment (interaction score).
With “GGCUAGAACUAGUGGAUCCCCCGGCGCCCGGCGGCUCGAGCCCGGGUAAGUGUAAAGAGUCUGCAUGCCGCCGGGCGCCAUGCCUGCAGGUCGACUCUAGAAAACAUG”, the binding signal in assay [14] is 9.59 log2 enrichment (interaction score).
For “GGCUAGAACUAGUGGAUCCCCCGGCGCCCGGCGGCUCGAGCCCGGGUAAGUGUACAUAGUCUGCAUGCCGCCGGGCGCCAUGCCUGCAGGUCGACUCUAGAAAACAUG”, in [7], the binding signal is 4.02 log2 enrichment (interaction score).
Regarding “GGCUAGAACUAGUGGAUCCCCCGGCGCCCGGCGGCUCGAGCCCGGGUAAGUGUAUAUAGUCUGCAUGCCGCCGGGCGCCAUGCCUGCAGGUCGACUCUAGAAAACAUG”, the binding signal was 3.37 log2 enrichment (interaction score) in assay [15] and 4.05 log2 enrichment (interaction score) in assay [7].
For “GGCUAGAACUAGUGGAUCCCCCGGCGCCCGGCGGCUCGAGCCCGGGUAAGUGUAAAUCGUCUGCAUGCCGCCGGGCGCCAUGCCUGCAGGUCGACUCUAGAAAACAUG”, the binding signal in assay [16] was 4.22 log2 enrichment (interaction score).
For the sequence “GGCUAGAACUAGUGGAUCCCCCGGCGCCCGGCGGCUCGAGCCCGGGUAAGUGUUAAUAGUCUGCAUGCCGCCGGGCGCCAUGCCUGCAGGUCGACUCUAGAAAACAUG”, the binding signal in assay [11] is 4.2 log2 enrichment (interaction score); in [17] it was 2.77 log2 enrichment (interaction score); in assay [8] it was 3.54 log2 enrichment (interaction score).
In the case of “GGCUAGAACUAGUGGAUCCCCCGGCGCCCGGCGGCUCGAGCCCGGGUAAGUGUAAACAGUCUGCAUGCCGCCGGGCGCCAUGCCUGCAGGUCGACUCUAGAAAACAUG”, the binding signal was 5.06 log2 enrichment (interaction score) in assay [18] and 4.49 log2 enrichment (interaction score) in [19].
For “GGCUAGAACUAGUGGAUCCCCCGGCGCCCGGCGGCUCGAGCCCGGGUAAGUGUAAAAAGUCUGCAUGCCGCCGGGCGCCAUGCCUGCAGGUCGACUCUAGAAAACAUG”, the figures for the binding signal in assay [19] and in assay [20] were 7.04 log2 enrichment (interaction score) and 4.38 log2 enrichment (interaction score), respectively.
Turning to “GGCUAGAACUAGUGGAUCCCCCGGCGCCCGGCGGCUCGAGCCCGGGUAAGCGUAAAUAGUCUGCAUGCCGCCGGGCGCCAUGCCUGCAGGUCGACUCUAGAAAACAUG”, the binding signal was 5.51 log2 enrichment (interaction score) in assay [3], 6.98 log2 enrichment (interaction score) in [4] and 4.72 log2 enrichment (interaction score) in [6].
